TIM10 inh = TIM10 yeast growth inhibition. S. cerevisiae TIM10 strain growth, BacTiter-Glo luminescence, 24 h. inhibition, % at 10 µM. 1.4% of 330,000 active. AID 463195;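 active = inhibition of 40% or more at the single tested concentration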;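 also: wild-type TIM10 isogenic control strain grown at permissive 25 °C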
tim23-1 inh = growth inhibitors of tim23-1 mutant yeast; 1.3% of 330,000 active; S. cerevisiae tim23-1 growth, BacTiter-Glo luminescence, 24 h; AID 463212; inhibition, % at 20 µM;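 active = growth inhibition of the mutant yeast at or above 50%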;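 also: temperature-sensitive mutant grown at 25 °C; plate controls were DMSO-treated mutant yeast for no effect and medium wells lacking yeast for full effect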
PfHsp90 yeast 2 = growth inhibition of yeast expressing Plasmodium Hsp90. S. cerevisiae expressing PfHsp90, BacTiter-Glo ATP, 48 h; yeast lacking PDR1 and PDR3 efflux regulators. inhibition, % at 9.4 µM. 0.32% of 310,000 active. AID 504621;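 active = every replicate shows inhibition above about 80%, whatever the replicate mean, limit read from the data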;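 also: 0% = DMSO neutral controls and 100% = 20 µM radicicol positive controls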
SUMO Mot1 rescue = inhibitors of SUMOylation pathway: yeast Mot1-301 growth rescue; 1% of 320,000 active; S. cerevisiae Mot1-301 growth rescue, ATP luminescence, 38.5C; percent above DMSO median, 100 means doubled; growth rescue, % at 18.8 µM;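 active = every valid replicate shows activation above 250% relative to neutral control wells; inactive = the rest, any valid replicate at or below 250%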;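 also: OY570 slx delta 5 strain wells were the positive control but not used for scaling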
tim10-1 inh = tim10-1 yeast growth inhibition | S. cerevisiae tim10-1 ts strain growth, BacTiter-Glo, 24 h | inhibition, % at 20 µM | 2.2% of 330,000 active;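 active = inhibition of at least 40%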;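 also: mutant grown at 25 °C; 0% = DMSO wells with yeast and 100% = wells holding no yeast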
tim10-1 confirm = tim10-1 yeast growth inhibition, confirmed; shares compounds with tim10-1 inh; S. cerevisiae tim10-1 ts strain growth, BacTiter-Glo, 24 h; inhibition, % at 20 µM; 56% of 7,400 active;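 active = inhibition of yeast growth at or above a set limit in either of two repeat tests at 20 µM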;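 also: tim10-1 mutant grown at permissive 25 °C to find synthetic lethal compounds; 0% = DMSO yeast wells and 100% = medium wells without yeast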
* = called active by the depositor. Shown are actives, neighbours in structure and some others; about 4.4% of the full set was active somewhere.

CCOc1ccc(/C=N/n2cc(-c3ccccc3)[nH]c2=S)cc1 was read as TIM10 inh 21, tim23-1 inh -3, PfHsp90 yeast 2 -12, tim10-1 inh 42* and tim10-1 confirm 15.
`c1ccc(-c2noc(CN3CCN(C(c4ccccc4)c4ccccc4)CC3)n2)cc1` gave TIM10 inh 29, tim23-1 inh 19, PfHsp90 yeast 2 -16, SUMO Mot1 rescue -8, tim10-1 inh 45* and tim10-1 confirm 12.
For Cc1onc(-c2ccc3c(c2)OCO3)c1-c1ccc2[nH]ccc2c1 the results were TIM10 inh -13, tim23-1 inh -6, PfHsp90 yeast 2 -19, SUMO Mot1 rescue 14, tim10-1 inh 54* and tim10-1 confirm 40*.
For N/C(=N/OC(=O)c1ccccc1F)c1nonc1N the results were TIM10 inh 21, tim23-1 inh 23, PfHsp90 yeast 2 4, SUMO Mot1 rescue 236 and tim10-1 inh 13.
`O=C(NN=C1CCCC1)c1cc(Cl)cc(Cl)c1O` gave TIM10 inh -8, tim23-1 inh 16, PfHsp90 yeast 2 -5, SUMO Mot1 rescue -3 and tim10-1 inh 8.
COc1ccc(OC)c(NC(=O)Nc2ccc3c(c2)OCO3)c1 was read as TIM10 inh 2, tim23-1 inh 36, PfHsp90 yeast 2 -7, SUMO Mot1 rescue -1, tim10-1 inh 40* and tim10-1 confirm 27.
O=C(NC(=S)Nc1ccc2[nH]c(=O)[nH]c2c1)c1cccc(F)c1 was read as TIM10 inh -3, tim23-1 inh -22, PfHsp90 yeast 2 6, SUMO Mot1 rescue -1 and tim10-1 inh -32.
Screening CC(=O)Nc1cc2c(cc1[N+](=O)[O-])-c1ccccc1C2=NO returned PfHsp90 yeast 2 -15.
`COc1ccc(-n2cc(-c3ccccc3)[nH]c2=S)c(OC)c1` gave TIM10 inh 30, tim23-1 inh 23, PfHsp90 yeast 2 3, SUMO Mot1 rescue -24 and tim10-1 inh 22.
For O=C(Nc1cccnc1Cl)C1CCCN(c2ncnc3c2nc2n3CCCCC2)C1 (centres undefined) the results were TIM10 inh 4, tim23-1 inh 14, PfHsp90 yeast 2 -5 and tim10-1 inh 14.
O=[N+]([O-])c1ccc(/C=N/Nc2nc(-c3ccccc3)c3cc(Br)ccc3n2)o1 was read as TIM10 inh 28, tim23-1 inh 19, PfHsp90 yeast 2 -45, SUMO Mot1 rescue -6 and tim10-1 inh -17.
`Nc1ccccc1Nc1cc(-c2cccc(Cl)c2)nn1-c1ccccc1` gave TIM10 inh 26, tim23-1 inh 38, PfHsp90 yeast 2 -8, SUMO Mot1 rescue 2, tim10-1 inh 40* and tim10-1 confirm 34*.
`Cc1nc([N+](=O)[O-])c(Sc2nc3ccccc3[nH]2)n1Cc1ccccc1` gave TIM10 inh 4, tim23-1 inh 23, PfHsp90 yeast 2 10, SUMO Mot1 rescue -6, tim10-1 inh 44* and tim10-1 confirm 22.
`CC1CCCN(C(=O)CSCC(=O)Nc2nc(-c3cccs3)cs2)C1` (centres undefined) gave TIM10 inh 24, tim23-1 inh 48, PfHsp90 yeast 2 -21, SUMO Mot1 rescue 20 and tim10-1 inh 37.
For CNc1sc(C(=O)c2cccs2)c(N)c1-c1nc2ccccc2s1 the results were TIM10 inh 31, tim23-1 inh 45, PfHsp90 yeast 2 -35, SUMO Mot1 rescue 40, tim10-1 inh 48* and tim10-1 confirm 48*.
`Brc1ccc(C2Nc3cccc4cccc(c34)N2)o1` gave TIM10 inh 32, tim23-1 inh 46, PfHsp90 yeast 2 14, SUMO Mot1 rescue 9, tim10-1 inh 42* and tim10-1 confirm 29*.
`O=C1CCCN1C(=O)CSc1nnnn1-c1ccccc1` gave TIM10 inh 2, tim23-1 inh 12, PfHsp90 yeast 2 40, SUMO Mot1 rescue -11 and tim10-1 inh 7.
`CC(=O)Nc1ccc(C(=O)OCCc2ccccc2)cc1` gave TIM10 inh 16, tim23-1 inh 46, PfHsp90 yeast 2 -3, SUMO Mot1 rescue -14, tim10-1 inh 42* and tim10-1 confirm 33*.

High-throughput results from PubChem BioAssay.
